# Source: the supplement of paper PMC10477191
# ± gives the standard deviation of the averaged measurements.
# What was measured:
# Assay in all cases: odor-evoked OSN spike response (post minus pre-stimulus); higher = stronger neuronal excitation
# Settings in all cases: odor dilution: 10^-4
# [1] = system: Drosophila ezoana antennal basiconic sensillum ab1
# In short: (§1)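 Recordings came from antennal basiconic sensilla of restrained adult flies, taking up to 3 sensilla per fly, with a tungsten electrode placed at the sensillum base. Each odorant was diluted to 10^−4 in mineral oil or DMSO, and 10 µl was loaded onto filter paper. A 500 ms air pulse carried it into a charcoal-filtered, humidified air stream flowing at 1.5 l min^−1. The value reported is the change in spike frequency from a 1-second window before the stimulus to a 1-second window after it, counted in Auto Spike software and averaged across replicate sensilla.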
# [2] = system: Drosophila ezoana antennal basiconic sensillum ab3
# In short: as §1
# [3] = system: Drosophila ezoana antennal basiconic sensillum ab8
# In short: as §1
# [4] = system: Drosophila ezoana antennal basiconic sensillum ab9
# In short: as §1
# [5] = system: Drosophila virilis antennal basiconic sensillum AB3
# In short: as §1
# [6] = system: Drosophila virilis antennal basiconic sensillum AB7
# In short: as §1
# [7] = system: Drosophila virilis antennal basiconic sensillum AB8
# In short: as §1
# [8] = system: Drosophila virilis antennal basiconic sensillum AB9
# In short: as §1
# [9] = system: Drosophila virilis antennal basiconic sensillum AB1
# In short: as §1
# [10] = system: Drosophila ezoana antennal basiconic sensillum ab2
# In short: as §1
# [11] = system: Drosophila virilis antennal basiconic sensillum AB2
# In short: as §1
# [12] = system: Drosophila ezoana antennal basiconic sensillum ab4
# In short: as §1
# [13] = system: Drosophila virilis antennal basiconic sensillum AB6
# In short: as §1
structure (smiles),measurement,setting,value
CCCCCOC(C)=O [pentyl acetate],odor-evoked OSN spike response,[1],62.6 ± 43 spikes/s
same,odor-evoked OSN spike response,[2],120 ± 29 spikes/s
same,odor-evoked OSN spike response,[3],122 ± 45 spikes/s
same,odor-evoked OSN spike response,[4],67.9 ± 29 spikes/s
same,odor-evoked OSN spike response,[5],121 ± 16 spikes/s
same,odor-evoked OSN spike response,[6],75.4 ± 13 spikes/s
same,odor-evoked OSN spike response,[7],119 ± 24 spikes/s
same,odor-evoked OSN spike response,[8],80 ± 39 spikes/s
CCCC(=O)CC [3-hexanone],odor-evoked OSN spike response,[1],59.3 ± 31 spikes/s
same,odor-evoked OSN spike response,[2],52 ± 27 spikes/s
same,odor-evoked OSN spike response,[4],51.3 ± 35 spikes/s
same,odor-evoked OSN spike response,[9],76 ± 7.4 spikes/s
same,odor-evoked OSN spike response,[8],65.5 ± 27 spikes/s
C/C=C/C(=O)OCC [Ethyl crotonate],odor-evoked OSN spike response,[10],61.5 ± 39 spikes/s
same,odor-evoked OSN spike response,[4],50.1 ± 30 spikes/s
same,odor-evoked OSN spike response,[11],47.5 ± 26 spikes/s
CC(=O)OCCC(C)C [Isopentyl acetate],odor-evoked OSN spike response,[2],55.5 ± 29 spikes/s
same,odor-evoked OSN spike response,[3],73.6 ± 38 spikes/s
same,odor-evoked OSN spike response,[4],56.7 ± 36 spikes/s
same,odor-evoked OSN spike response,[8],81.4 ± 33 spikes/s
CC(=O)CCC=C(C)C [6-methyl-5-hepten-2-one],odor-evoked OSN spike response,[6],150 ± 34 spikes/s
OCCc1ccccc1 [2-phenylethanol],odor-evoked OSN spike response,[3],63.9 ± 26 spikes/s
CCCCCC(=O)OCC [ethyl hexanoate],odor-evoked OSN spike response,[2],141 ± 28 spikes/s
same,odor-evoked OSN spike response,[3],77.2 ± 32 spikes/s
same,odor-evoked OSN spike response,[4],56.8 ± 31 spikes/s
same,odor-evoked OSN spike response,[5],153 ± 23 spikes/s
same,odor-evoked OSN spike response,[6],49 ± 24 spikes/s
same,odor-evoked OSN spike response,[7],66.1 ± 8.9 spikes/s
same,odor-evoked OSN spike response,[8],67.4 ± 21 spikes/s
"CC(O)C(C)O (stereo unspecified) [2,3-Butanediol]",odor-evoked OSN spike response,[1],68.2 ± 35 spikes/s
same,odor-evoked OSN spike response,[2],51.5 ± 25 spikes/s
same,odor-evoked OSN spike response,[9],71.5 ± 10 spikes/s
same,odor-evoked OSN spike response,[5],67.8 ± 30 spikes/s
same,odor-evoked OSN spike response,[6],66.2 ± 17 spikes/s
CCCC(=O)OCc1ccccc1 [benzyl butyrate],odor-evoked OSN spike response,[10],43.7 ± 32 spikes/s
same,odor-evoked OSN spike response,[4],56.9 ± 30 spikes/s
same,odor-evoked OSN spike response,[11],58.8 ± 31 spikes/s
C[C@H]1CCC[C@@]2(C)CCCC[C@]12O [geosmin],odor-evoked OSN spike response,[12],119 ± 39 spikes/s
C=CC(O)CCCCC (stereo unspecified) [1-octen-3-ol],odor-evoked OSN spike response,[3],118 ± 51 spikes/s
same,odor-evoked OSN spike response,[4],50.6 ± 26 spikes/s
same,odor-evoked OSN spike response,[13],114 ± 44 spikes/s
same,odor-evoked OSN spike response,[6],106 ± 11 spikes/s
same,odor-evoked OSN spike response,[7],113 ± 14 spikes/s
CCCCCC(C)=O [2-heptanone],odor-evoked OSN spike response,[2],64.7 ± 28 spikes/s
same,odor-evoked OSN spike response,[3],54.2 ± 25 spikes/s
same,odor-evoked OSN spike response,[6],155 ± 25 spikes/s
COc1ccccc1O [guaiacol],odor-evoked OSN spike response,[4],50.8 ± 26 spikes/s
same,odor-evoked OSN spike response,[13],73.3 ± 47 spikes/s
CCOC(C)=O [Ethyl acetate],odor-evoked OSN spike response,[1],56.4 ± 35 spikes/s
same,odor-evoked OSN spike response,[2],60.2 ± 27 spikes/s
same,odor-evoked OSN spike response,[9],69.2 ± 27 spikes/s
same,odor-evoked OSN spike response,[11],65 ± 20 spikes/s
CCC(=O)OCCC(C)C [Isopentyl propionate],odor-evoked OSN spike response,[3],79 ± 39 spikes/s
same,odor-evoked OSN spike response,[4],66.7 ± 31 spikes/s
same,odor-evoked OSN spike response,[7],56.8 ± 27 spikes/s
same,odor-evoked OSN spike response,[8],86.6 ± 27 spikes/s
CCCCCCO [1-hexanol],odor-evoked OSN spike response,[2],53 ± 23 spikes/s
same,odor-evoked OSN spike response,[3],176 ± 44 spikes/s
same,odor-evoked OSN spike response,[6],61.4 ± 22 spikes/s
same,odor-evoked OSN spike response,[7],239 ± 25 spikes/s
same,odor-evoked OSN spike response,[8],28.8 ± 14 spikes/s
CCc1ccc(O)c(OC)c1 [4-Ethylguaiacol],odor-evoked OSN spike response,[2],57.6 ± 32 spikes/s
CCOC(=O)CC(C)O (stereo unspecified) [Ethyl-3-hydroxybutyrate],odor-evoked OSN spike response,[10],60.9 ± 32 spikes/s
same,odor-evoked OSN spike response,[2],133 ± 55 spikes/s
same,odor-evoked OSN spike response,[3],108 ± 45 spikes/s
same,odor-evoked OSN spike response,[4],59.2 ± 23 spikes/s
same,odor-evoked OSN spike response,[9],70.5 ± 24 spikes/s
same,odor-evoked OSN spike response,[5],167 ± 54 spikes/s
same,odor-evoked OSN spike response,[13],63.2 ± 25 spikes/s
same,odor-evoked OSN spike response,[6],85.6 ± 14 spikes/s
same,odor-evoked OSN spike response,[7],53 ± 9.4 spikes/s
same,odor-evoked OSN spike response,[8],58.3 ± 24 spikes/s
CCCCC(C)=O [2-hexanone],odor-evoked OSN spike response,[2],52.9 ± 26 spikes/s
same,odor-evoked OSN spike response,[6],50.8 ± 8.6 spikes/s
CC(C)CCO [Isopentyl alcohol],odor-evoked OSN spike response,[3],65.8 ± 25 spikes/s
same,odor-evoked OSN spike response,[6],51.2 ± 14 spikes/s
